Assay outcomes deposited in PubChem by National Center for Advancing Translational Sciences (NCATS).
AmpC inh detg: qHTS Inhibitors of AmpC Beta-Lactamase (assay with detergent) | P00811 | AmpC hydrolysis of nitrocefin, absorbance 480 nm, 0.01% Triton | Potency, µM (top dose mostly 114 µM), for inactives: at the highest dose activity change, negative = inhibition, hits mostly inhibitors | 0.041% of 370,000 active;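 note: 0% = no-compound wells and -100% = no-enzyme wells; nearly all actives have a fitted effect of over 25% in size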
Target sequence (P00811 whole entry, looked up): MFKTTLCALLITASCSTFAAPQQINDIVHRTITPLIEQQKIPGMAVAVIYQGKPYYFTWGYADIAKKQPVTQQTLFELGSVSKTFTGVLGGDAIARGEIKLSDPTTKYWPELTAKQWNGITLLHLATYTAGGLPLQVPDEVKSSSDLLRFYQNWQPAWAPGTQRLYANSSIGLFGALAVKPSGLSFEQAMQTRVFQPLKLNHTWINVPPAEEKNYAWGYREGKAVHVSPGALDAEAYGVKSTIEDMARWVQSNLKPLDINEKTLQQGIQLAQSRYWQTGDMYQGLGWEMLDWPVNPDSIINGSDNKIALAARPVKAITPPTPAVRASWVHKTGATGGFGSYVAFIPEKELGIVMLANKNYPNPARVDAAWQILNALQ
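AmpC (5.3 nM in the dispensed reagent) in 20 mM phosphate pH 7.0 with 0.01% (detergent screen) or 0.0001% Triton X-100 was preincubated with compounds for 15 min at room temperature. Nitrocefin was then added from an 800 uM solution, and hydrolysis was followed at 480 nm.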
AmpC no deterg: qHTS Inhibitors of AmpC Beta-Lactamase (assay without detergent); P00811; AmpC nitrocefin hydrolysis, absorbance 480 nm, 0.0001% Triton; Potency, µM (top dose mostly 57.1 µM), for the others: at the highest dose activity change, negative = inhibition, usual class: inhibitors; 0.52% of 330,000 active;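 note: plate controls were no compound for no effect and no enzyme for full effect; nearly all actives have a fitted effect of over 20% in size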
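20 mM phosphate pH 7.0 + 0.01% (detergent screen) or 0.0001% Triton X-100; 5.3 nM AmpC reagent; cpd preinc 15 min RT; nitrocefin (800 uM stock) to start; A480 q20 s × 4 min; Activity was normalised to no-enzyme and no-compound control wells.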
AMA1 RON2 block: qHTS for Inhibitors of AMA1-RON; Towards Development of Antimalarial Drug Lead: Primary Screen; AlphaScreen AMA1-biotinylated RON2 peptide binding; 0.2% of 360,000 active; AID 720542, 2013; Potency, µM (top dose mostly 58.2 µM), inactives show at the highest dose activity change, negative = inhibition, most hits filed as inhibitors;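 note: 0% = vehicle wells and -100% = peptide control; nearly all actives have a fitted effect of over 45% in size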
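AMA1 (3D7) with his tag at 25 nM final met compounds first, then biotinylated RON2 peptide at 25 nM; detection used donor plus acceptor beads, 10 µg/mL apiece, read by AlphaScreen after 30 min at room temperature.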
Pf growth 96h: Primary qHTS for delayed death inhibitors of the malarial parasite plastid, 96 hour incubation. 6.9% of 320,000 active. P. falciparum luciferase reporter growth, 96 h. Potency, µM (top dose mostly 28.7 µM), inactives show top-dose activity change, negative = inhibition, usual class: inhibitors. AID 504834, 2011
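96 h incubation, 37 C, 5% CO2, of luciferase-reporter P. falciparum-infected RBCs (2% hematocrit, 0.05% parasitemia final) with test compounds; endpoint luminescence.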
Pf growth 48h: Primary qHTS for delayed death inhibitors of the malarial parasite plastid, 48 hour incubation; P. falciparum luciferase growth in erythrocytes, 48 h; Potency, µM (titrated, usually from 28.7 µM), without a hit: at the highest dose activity change, negative = inhibition, usual class: inhibitors; 5.9% of 310,000 active; AID 504832, 2011
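Parasite viability was followed by luminescence of a genomically integrated firefly luciferase. Cultures held 0.1% parasitemia at 2% hematocrit (final), incubated under 5% CO2 at 37 C.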
HCV inhibitor: qHTS Assay for Inhibitors of Hepatitis C Virus (HCV) | AID 651820, 2012 | Huh7.5.1 HCVcc-Cre infection, luciferase reporter, 44 h | 3.4% of 340,000 active | Potency, µM (series often up to 41.8 µM), for inactives: top-dose activity change, negative = inhibition, usual class: inhibitors
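Reporter virus HCVcc-Cre (~0.5 moi) infects cells exposed to compound; seeding density 1,000 cells/well with 4 h settling beforehand. Luminescence, 15 sec read, taken 44 h post-infection following a 15 min RT substrate incubation.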
* marks the source's active call; other numbers are inactive results; ? = inconclusive; / = no result shown; [ ] = dose if it differs, or a comment. A selection: hits, their analogues and other compounds. The true share with any hit is near 11%. Calls come from the whole dose curve; as a rule, active = well fitted curve in the direction sought with a large enough effect; inconclusive = small, poorly fitted or top-dose-only effect, or another doubt; inactive = no such curve, though single readings can be large; an effect the other way counts as inactive or inconclusive. Unless noted, % is set by controls: 0 for no effect and ±100 for the full control effect; potency is the fitted concentration of half-maximal effect.

SMILES	AmpC inh detg	AmpC no deterg	AMA1 RON2 block	Pf growth 96h	Pf growth 48h	HCV inhibitor
Cc1cccc(C)c1OCC(=O)NC1CC1	3.1%	-25.6%	-8.9%	2.5%	2.94µM*	17.5%
COc1cccc(CNC(=O)CC2C(=O)NCCN2CCCc2ccccc2)c1 (stereo not drawn)	-3.3%	53.0%	12.0%	9.28µM*	?	9.0%
CC(=O)c1cccc(NC(=O)c2cccn2-c2nnc(N3CCCCC3)s2)c1	5.2%	/	/	/	/	/
CCN(c1ccc(C)cc1)S(=O)(=O)c1nnc(NC(=O)C2CCCCC2)s1	28.7%	/	/	/	/	/
Cc1ccc(C)c(OCC(=O)NNC(=O)C2CC2)c1	4.1%	-17.9%	85.4%	20.4%	11.1%	21.2%
c1ccc(CCCCN2C(Nc3ccccc3)=NC[C@@H]2Cc2ccccc2)cc1	-3.5%	14.0%	6.1%	?	?	?
COC(=O)c1ccc(-c2ccco2)n1Cc1nc(-c2ccc(OC)c(OC)c2)oc1C	-12.4%	102.4%	?	/	13.1µM*	?
O=C(CSc1nc(C2CCCCC2)nc2ccccc12)NCc1ccc2c(c1)OCO2	-5.2%	-20.8%	-0.5%	37.1%	-3.9%	-3.0%
CCN(CC(=O)NCc1ccc(F)cc1)C(=O)CN1CCN(c2cc(Cl)ccc2C)CC1	0.5%	177.6%	4.4%	?	?	6.31µM*
CCOC(=O)C(CCCCCCC(NC(C)=O)(C(=O)OCC)C(=O)OCC)(NC(C)=O)C(=O)OCC	-8.9%	50.8%	2.0%	-24.7%	2.1%	10.4%
COc1cccc(Nc2c3c(nc4c(-c5ccccc5)c(C)nn24)CCC3)c1	-14.7%	-6.3%	46.2%	11.7µM*	?	?
Clc1ccccc1C1NCc2ccccc2-n2cccc21 (stereo not drawn)	2.1%	-41.3%	-20.4%	?	-10.1%	-18.2%
CCN(Cc1ccccc1)S(=O)(=O)c1ccc(C(=O)N(CCCN(C)C)c2nc3ccc(F)cc3s2)cc1	-7.7%	124.3%	2.3%	1.9%	-2.8%	?
CCc1ccc(C(=O)NNC(=O)CCN2CCN(Cc3ccccc3)CC2)cc1	2.7%	-18.8%	4.4%	38.4%	2.33µM*	-5.2%
Cc1cccc(C)c1NC(=O)N1CCN(c2nc3ccccc3s2)CC1	-13.8%	-3.0%	5.6%	/	-12.2%	?
Cc1ccc(Cl)cc1NC(=O)CC(O)(C(F)(F)F)C(F)(F)F	0.3%	-16.1%	0.7%	24.3%	?	22.4µM*
COc1ccc(Nc2nc(N)nc(N)c2S(=O)(=O)c2ccccc2)cc1	2.9%	/	/	/	/	/
Cc1ccc(N/C(N)=N/c2nc(C)cc(N3CCCCC3)n2)c(C)c1	2.1%	1.4%	-12.9%	?	0.0%	2.82µM*
CCOc1ccc(NC(=O)CN2CC(c3ccccc3)CC2=O)cc1 (stereo not drawn)	-15.1%	2.51µM*	-1.1%	-28.4%	-1.0%	8.0%
Cc1c(/C=N/n2cnnc2)c2ccccc2n1CCOc1ccccc1	?	136.1%	6.9%	?	13.1µM*	?
Cc1onc(-c2ccccc2Cl)c1C(N)=O	-8.2%	-13.7%	-2.4%	-2.5%	8.7%	19.1%
c1ccc(CCc2nc3ccccc3[nH]2)cc1	5.7%	-11.6%	0.0%	5.86µM*	83.3%	3.8%
Cc1cccc(Cl)c1NC(=O)N1CCCN(c2nc3ccc(Cl)cc3s2)CC1	-7.4%	100.6%	-22.7%	?	?	7.08µM*
O=C(CCS(=O)(=O)c1ccc(Br)cc1)NC1CCCCCC1	6.5%	-2.3%	11.0%	11.7µM*	-5.0%	7.0%
O=C(NCCC1=CCCCC1)C1CCC(CNc2nc(=S)[nH]c3ccccc23)CC1 (stereo not drawn)	0.8%	-21.5%	37.4%	23.8%	?	?
SMILES	AmpC inh detg	AmpC no deterg	AMA1 RON2 block	Pf growth 96h	Pf growth 48h	HCV inhibitor
COc1ccc(CN2CCCC(C(=O)c3ccccc3SC)C2)cc1O (stereo not drawn)	2.0%	1.8%	-1.2%	0.0%	?	-6.7%
O=C(CN1C2CCC1CC(O)(c1cccnc1)C2)Nc1ccc2c(c1)OCO2 (stereo not drawn)	2.9%	-31.7%	-12.0%	8.28µM*	12.3%	-2.8%
COc1ccc(-c2nn(-c3ccccc3)cc2/C=N/NC(N)=S)cc1OC	-7.0%	-41.4%	3.1%	14.7µM*	11.7µM*	11.2µM*
CC(C)c1nc2sc3c(NCc4ccccc4)ncnc3c2c2c1COC(C)(C)C2	-19.6%	-10.8%	7.8%	9.28µM*	/	-3.5%
Cc1ccc(CCNC(=O)CCCn2c(=O)c3ccccc3n(Cc3ccccc3C)c2=O)cc1	12.3%	/	/	/	/	/
Cc1sc2c(c1C)c(=O)n(-c1ccc(Cl)cc1)c(=O)n2CC(=O)c1ccccc1	6.8%	/	/	/	/	/
Cc1ccc(C2CC(c3cccs3)=NN2C(=O)CCl)cc1 (stereo not drawn)	-11.1%	?	4.6%	1.85µM*	13.1µM*	2.82µM*
O=C1C2C3C=CC(C3=C(c3ccccc3)c3ccccc3)C2C(=O)N1Cc1ccccc1 (stereo not drawn)	6.6%	-20.3%	-8.5%	35.4%	/	11.2µM*
Cc1ccc(S(=O)(=O)Nc2cccc(C(=O)N3CCN(c4ccccc4O)CC3)c2)cc1F	?	?	0.1%	?	1.47µM*	-1.6%
Cc1cccc2c(C(=O)N3CCCCC3)cc(-c3ccccc3)nc12	2.5%	78.8%	-0.7%	0.0%	9.28µM*	?
CC1CC(C)C(=NNC(N)=O)C(C(O)CC2CCC(=O)NC2=O)C1 (stereo not drawn)	/	/	-9.2%	/	/	10µM*
COCCCNCCCCOc1cccc(Br)c1	-1.9%	-13.4%	8.5%	?	1.7%	?
CC1(C)S[C@@H]2[C@H](NC(=O)[C@@H](N)c3ccccc3)C(=O)N2[C@H]1C(=O)O[C@H]1OC(=O)c2ccccc21	/	/	/	?	-12.3%[12.8 µM]	/
COc1cccc(Cn2c(CNC(=O)Cc3cccc(C)c3)nc3cccnc32)c1	-5.3%	/	/	/	/	/
